Laboratory results: PubChem BioAssay (NCI)
Where “and” joins values, the source holds several entries; their conditions need not be identical. Equal entries are not always repeated. Compounds without any hit were thinned out: in the full panel of roughly 83,000, 20% have a hit.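 Testing used 96-well plates and a 48-hour single-concentration exposure. Example: -40 means 40% of the starting cells died.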 Values without a mark were called inactive. Calls of active or inactive are those of the source. The calls were made as follows: active = growth percent below 10; inactive = the rest.

Legend:
Assay in all cases: NCI-60 one-dose screen, 48 h (100 = growth as untreated, 0 = no growth, -100 = all killed)
Conditions in all cases: 10 µM unless noted
MOLT-4 leukemia = tested on: MOLT-4 leukemia
SR leukemia = tested on: SR leukemia
RPMI-8226 leukemia = tested on: RPMI-8226 leukemia
OVCAR-8 ovarian = tested on: OVCAR-8 ovarian
OVCAR-5 ovarian = tested on: OVCAR-5 ovarian
OVCAR-4 ovarian = tested on: OVCAR-4 ovarian
SK-OV-3 ovarian = tested on: SK-OV-3 ovarian
IGROV1 ovarian = tested on: IGROV1 ovarian
OVCAR-3 ovarian = tested on: OVCAR-3 ovarian
HS 578T breast = tested on: HS 578T breast
NCI/ADR-RES ovarian = tested on: NCI/ADR-RES ovarian
T-47D breast = tested on: T-47D breast
BT-549 breast = tested on: BT-549 breast
MDA-MB-435 melanoma = tested on: MDA-MB-435 melanoma
SW-620 colon = tested on: SW-620 colon
MCF7 breast = tested on: MCF7 breast
HCT-116 colon = tested on: HCT-116 colon
HCC-2998 colon = tested on: HCC-2998 colon
KM12 colon = tested on: KM12 colon

| Compound | growth (MOLT-4 leukemia) | growth (SR leukemia) | growth (RPMI-8226 leukemia) | growth (OVCAR-8 ovarian) | growth (OVCAR-5 ovarian) | growth (OVCAR-4 ovarian) | growth (SK-OV-3 ovarian) | growth (IGROV1 ovarian) | growth (OVCAR-3 ovarian) | growth (HS 578T breast) | growth (NCI/ADR-RES ovarian) | growth (T-47D breast) | growth (BT-549 breast) | growth (MDA-MB-435 melanoma) | growth (SW-620 colon) | growth (MCF7 breast) | growth (HCT-116 colon) | growth (HCC-2998 colon) | growth (KM12 colon) |
| --- | --- | --- | --- | --- | --- | --- | --- | --- | --- | --- | --- | --- | --- | --- | --- | --- | --- | --- | --- |
| CC(=O)OC1CC2(O)C(CCC3(C)C(c4ccc(=O)oc4)CCC32O)C2(C)CCC(OC3OC(CO)C(O)C(O)C3O)C=C12 (configuration not stated) | -19.6% (active) | -15.3% (active) | -23.3% (active) | -55.6% (active) | -73.5% (active) | -64.4% (active) | -13.9% (active) | -26.5% (active) | -100% (active) | -11.3% (active) | -61.6% (active) | -9.39% (active) | -85.4% (active) | -90.2% (active) | -67.4% (active) | -23.4% (active) | -94.3% (active) | -63.3% (active) | -97.8% (active) |
| O=S(OO)c1cc(Cl)c(O)c(Cl)c1 (configuration not stated) | 103% | 95.1% | 99.9% | 101% | 107% | 89.9% | 103% | 104% | 114% | 104% | 101% | 87.6% | 89.1% | 97.1% | 98.3% | 78.6% | 105% | 95.5% | 108% |
| O=S(=O)(F)c1cccc(Cl)c1C[P+](c1ccccc1)(c1ccccc1)c1ccccc1 | 112% | 95.3% | 74.1% | 84.3% | 94.8% | 90.2% | 89.2% | 85.4% | 96.5% | 103% | 109% | 91.9% | 106% | 84.4% | 100% | 103% | 92.4% | 99.4% | 102% |
| C/C(=C\c1ccn(-c2ccc(N)c(C(F)(F)F)c2)n1)[C@@H]1C[C@@H]2O[C@]2(C)CCC[C@H](C)[C@H](O)[C@@H](C)C(=O)C(C)(C)[C@@H](O)CC(=O)O1 | 10.2% | 7.67% (active) | 9.58% (active) | 28.4% | 23% | 55.1% | 45% | 40.4% | -0.83% (active) | 25.1% | 0.324% (active) | 47.6% | 28.2% | -26.8% (active) | 44.5% | 17% | 9.04% (active) | 0.272% (active) | 20.6% |
| O=[N+]([O-])c1ccc(OCc2ccc(S(=O)(=O)F)c(Cl)c2)c(Cl)c1 | 68.2% | 87.5% | 97.8% | 105% | 99% | 102% | 107% | 100% | 112% | 95.4% | 102% | 97% | 91.6% | 113% | 98.8% | 92.8% | 90.1% | 105% | 113% |
| CC[C@H](C)[C@H]1O[C@]2(C=C[C@@H]1C)C[C@@H]1C[C@@H](C/C=C(\C)[C@@H](O[C@H]3C[C@H](OC)[C@@H](O[C@H]4C[C@H](OC)[C@@H](NC)[C@H](C)O4)[C@H](C)O3)[C@@H](C)/C=C/C=C3\CO[C@@H]4[C@H](O)C(C)=C[C@@H](C(=O)O1)[C@]34O)O2 | -42.3% (active) | -32.4% (active) | -30.7% (active) | 10.7% | -34.5% (active) | -1.85% (active) | -36.6% (active) | -31.9% (active) | -68.8% (active) | -42.9% (active) | 0.588% (active) | -27.6% (active) | 3.48% (active) | -83.4% (active) | -68.1% (active) | -85% (active) | -79% (active) | -83.9% (active) | -70.6% (active) |
| CCCC1CCCCC12C(=O)NC(=O)NC2=O (configuration not stated) | 110% and 97.1% | 91.8% | 95.9% | 107% and 103% | 97.8% and 107% | 94.1% and 104% | 94.7% and 106% | 111% | 106% and 105% | 91.8% and 106% | 99.6% and 104% | 93.2% and 87.8% | 112% and 98.9% | 99.1% and 108% | 94.9% and 106% | 98.6% and 99.9% | 109% and 94.4% | 103% and 96.6% | 98.1% and 107% |
| COC(=O)[C@@H](C)C[C@H](Cc1ccccc1)NC(=O)c1cccc([C@@H](C[C@H](C(C)C)N(C)C(=O)[C@@H](NC(=O)[C@H]2CCCCN2C)C2CC2)OC(C)=O)n1 | 14.6% | 14.5% | 25.4% | 14.4% | 38.2% | 52% | 1.39% (active) | 23.3% | -47.5% (active) | 27% | 16.4% | 63.1% | -17.1% (active) | -25.4% (active) | 23% | 14% | 1.92% (active) | 13% | -1.96% (active) |
| O=[P+](O)c1cccnc1 | 109% | 96.4% | 100% | 107% | 107% | 107% | 103% | 111% | 108% | 105% | 102% | 88.2% | 116% | 107% | 107% | 102% | 102% | 115% | 101% |
| O=[N+]([O-])c1cc(Cl)c(Cl)cc1Cl | 102% and 103% | 86.5% and 108% | 97.4% and 112% | 108% | 110% and 99.6% | 108% and 113% | 123% and 110% | 111% and 109% | 119% | 95.9% | 102% and 104% | 107% and 108% | 121% and 119% | 101% and 107% | 100% and 105% | 99% and 113% | 107% and 106% | 94.2% and 118% | 109% and 113% |
| C[C@]12CCc3sc(Nc4ccc(F)cc4F)nc3C1=CC[C@@H]1[C@@H]2CC[C@]2(C)C(=O)CC[C@@H]12 | 3.63% (active) | 0.71% (active) | -20.8% (active) | 45.2% | 91.8% | 66.7% | 84.1% | 62.1% | -4.15% (active) | 55.3% | 67.6% | 48.9% | 59.6% | 51.5% | 7.16% (active) | 14.6% | -23.3% (active) | 71.6% | 57.1% |
| O=c1[nH]c(=O)n(Cl)c(=O)n1Cl | 113% and 104% | 102% and 113% | 82.1% | 103% and 108% | 102% and 96.2% | 115% and 109% | 111% and 109% | 124% and 96.9% | 111% and 110% | 106% and 99.9% | 115% and 96.8% | 112% and 95.3% | 108% and 110% | 102% and 114% | 105% and 110% | 108% and 86% | 113% and 99.4% | 123% and 96% | 101% and 107% |
| Oc1ccccc1C=NCCN=Cc1ccccc1O | 106% | 98.5% | 95.1% | 110% | 104% | 109% | 102% | 118% | 102% | 106% | 103% | 103% | 106% | 108% | 100% | 97.7% | 94.2% | 105% | 104% |
